# Screening data deposited in PubChem BioAssay by several laboratories.
# CYP2C9 act = human CYP2C9 activators, primary screen, biochemical, luminescence; 96,000 tested, 1.4% active; activation factor at 5 µM; recombinant CYP2C9, luciferin-H conversion; active compounds read high; factor 1 = untreated enzyme, 0 = blocked; AID 1024, 2008;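 active = activation factor of 2 or more for CYP2C9 at a 5 µM dose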;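 also: 0 = sulfaphenazole-blocked wells and 1 = vehicle-only wells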
# CYP2C19 activ = human CYP2C19 activators, primary screen, biochemical, luminescence; Cytochrome P450 2C19 (Homo sapiens), P33261; recombinant CYP2C19, luciferin-H EGE luminescence; active compounds read high; 0 = fully inhibited enzyme, 1 = untreated enzyme; activation factor at 5 µM; 96,000 tested, under 10 active;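 active = activation factor of at least 2 at 5 µM in the primary screen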;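 also: 0 = wells with 2.5 mM tranylcypromine and 1 = vehicle-only wells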
# Target sequence (P33261 whole entry, looked up): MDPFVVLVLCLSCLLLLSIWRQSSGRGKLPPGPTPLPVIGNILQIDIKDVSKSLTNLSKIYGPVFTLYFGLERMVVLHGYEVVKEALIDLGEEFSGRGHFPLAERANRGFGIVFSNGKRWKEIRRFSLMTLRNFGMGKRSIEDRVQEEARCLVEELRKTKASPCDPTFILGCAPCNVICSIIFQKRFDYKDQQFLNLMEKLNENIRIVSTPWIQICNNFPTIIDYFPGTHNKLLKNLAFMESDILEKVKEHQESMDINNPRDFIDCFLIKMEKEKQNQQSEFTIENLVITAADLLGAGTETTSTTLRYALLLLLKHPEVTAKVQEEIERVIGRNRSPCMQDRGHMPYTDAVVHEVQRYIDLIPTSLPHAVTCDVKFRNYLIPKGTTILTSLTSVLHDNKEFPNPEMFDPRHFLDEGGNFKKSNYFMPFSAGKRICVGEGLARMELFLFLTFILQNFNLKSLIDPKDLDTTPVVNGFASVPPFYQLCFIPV
# CYP2C9 inh = blockers of cytochrome P450 2C9 activity – biochemical, luminescence, ADME assay, primary screen. AID 777, 2007. CYP2C9 Supersomes, luciferin-H conversion. 96,000 tested, 20% active. P11712. inhibition, % at 5 µM;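 active = blocking of liver enzyme CYP2C9 beyond about 50% at 5 µM, limit read from the data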
# Cav3 T inh = Cav3.2 calcium influx blockers – cell-based, Fluo-4 calcium fluorescence, FDSS, MLSMR library, primary screen; Voltage-dependent T-type calcium channel subunit alpha-1H (Homo sapiens), O95180; B-score at 10 µM; AID 449739, 2010; Cav3.2-expressing cells; active compounds read low; 100,000 tested, 4% active;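 active = single-dose well whose peak fluorescence ratio is a statistical outlier from its plate by either plate-standardised score or position-corrected B-score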
# CYP2C19 inh = blockers of cytochrome P450 2C19 activity – biochemical, luminescence, ADME assay, primary screen; P33261; CYP2C19 Supersomes, luciferin-H EGE luminescence, 30 min; inhibition, % at 5 µM; 96,000 tested, 21% active;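 active = CYP2C19 inhibition above a set limit at 5 µM in the primary screen, cut at about 50% in these data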;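 also: plate controls were negative control wells for no effect and 2.5 mM tranylcypromine positive control for full effect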
# An asterisk follows results filed as active; / = not tested or not shown. An excerpt weighted towards active compounds, which were near 27% of everything screened.
SMILES,CYP2C9 act,CYP2C19 activ,CYP2C9 inh,Cav3 T inh,CYP2C19 inh
CSc1nc(-c2ccco2)nn1S(=O)(=O)c1ccccc1,2.1*,0.2,-115,-0.28,83*
Cc1ccc(C(=O)N2C3C=CC(C3)C2(C(F)(F)F)C(F)(F)F)cc1 (stereo unspecified),0.7,0.8,34,0.54,19
Cc1nn(-c2nc3ccccc3[nH]2)c(N)c1-c1ccccc1,/,/,/,-2.5,/
CC1CCCCC1NC(=O)c1cn(C)c2ccc(S(=O)(=O)N3CCCC3)cc2c1=O (stereo unspecified),0.6,1,39,0.59,-2
CC(=O)C1=C(C)OC(N)=C(C#N)C1c1ccco1 (stereo unspecified),1,0.6,-4,-0.23,36
COc1ccccc1Nc1nc2c(s1)CCC2,0.9,0.9,7,-0.11,6
COc1ccc(CNC(=O)c2cnn3c(C(F)F)cc(C)nc23)cc1OC,0.9,0.4,5,1.3,57*
COc1ccc(N2CCN(S(=O)(=O)c3cccc4cccnc34)CC2)cc1,2.6*,0.2,-155,0.077,82*
COc1ccc(CCNC(=O)c2nnn(-c3cccc(C)c3)c2N)cc1OC,0.3,0.9,68*,0.45,8
CCCCN(Cc1ccco1)C(=O)c1cc2c(=O)[nH]c3ccc(C)cc3c2s1,0.3,0.5,72*,-0.18,50*
COCCNC(=O)Cn1c(=O)n(C)c2ccccc21,1,1,3,0.56,-3
CN(C(=O)COC(=O)c1ccccc1Nc1ccccc1)C1CCS(=O)(=O)C1 (stereo unspecified),0.9,0.8,10,0.061,19
CCOC(=O)C1CCCN(C(=O)Cc2ccc(C)cc2)C1 (stereo unspecified),0.5,0.9,48,0.89,14
Cc1ccc(NC(=O)CCn2cccc2)cc1C,0.9,0.1,9,0.6,85*
CC(C)CCNC(=O)C1CCN(c2nnc(-n3cccc3)s2)CC1,0.6,0.8,39,0.22,24
Cc1ccc(C2NNC(=O)C2NC(=O)c2ccccc2)cc1 (stereo unspecified),0.8,0.4,23,0.31,60*
Cc1ccn2c(C(=O)N/N=C\c3cccs3)c(C)nc2c1,0.5,0.5,52*,0.84,47
COc1ccc(S(=O)(=O)Nc2cc(Sc3ncn[nH]3)c(O)c3ccccc23)cc1,0.1,0,94*,/,97*
CC(CC(=O)O)CC(=O)Nc1ccccc1C(=O)O (stereo unspecified),1.2,1.2,-18,-0.32,-18
N#Cc1cnn(-c2ncnc3sc(-c4ccccc4)cc23)c1N,0.7,1,34,0.43,2
Fc1ccc(C2CC(c3ccco3)=NN2c2ccccc2)cc1 (stereo unspecified),0.8,0.8,16,-0.83,19
OCCSc1nc2ccccc2n1CCOc1ccccc1,0.2,0.1,78*,-1.1,91*
COc1cc(/C=N/NC(=O)c2cccnc2)ccc1OS(=O)(=O)c1ccc(F)cc1,0.2,0.3,83*,-0.46,67*
CCOc1ccc(C2NC(=O)c3ccccc3O2)cc1 (stereo unspecified),0.8,0.6,15,-0.76,40
Cc1cc(C)n2c(Nc3ccc4c(c3)OCCO4)c(-c3ccccc3)nc2n1,0.2,0.6,76*,-0.52,36
SMILES,CYP2C9 act,CYP2C19 activ,CYP2C9 inh,Cav3 T inh,CYP2C19 inh
CCC(=O)N(Cc1cc2cc(OC)ccc2[nH]c1=O)c1cccc(C)c1,1.1,1.1,-6,-0.26,-10
CCOc1ccccc1N1CCN(S(=O)(=O)CC)CC1,0.8,0.7,24,-0.58,35
OC(Cn1cncn1)c1ccc(Cl)cc1 (stereo unspecified),0.4,0,58*,-0.55,95*
COc1ccc(S(=O)(=O)Nc2ccc(O)c(Sc3ncn[nH]3)c2)cc1,/,/,/,-0.32,/
Cc1ccc(/C=N/NC(=O)CCCOc2ccc(Cl)cc2Cl)cc1[N+](=O)[O-],0.7,0.9,32,-0.56,9
CC(=O)c1c(C)[nH]c(C(=O)CSc2nnc(-c3ccccc3)n2Cc2ccc3c(c2)OCO3)c1C,0.8,0.3,18,-0.34,70*
CCOC(=O)CC(=O)CSc1nc(C)cc(C)c1C#N,0.7,0.3,34,0.57,70*
